# Experimental data as given in PubChem BioAssay (Tox21).
# Results filed as inconclusive are left out. Unmarked numbers belong to inactive results. Calls of active or inactive are those of the source. Unless noted, calls come from the whole dose curve.
# System: not listed separately
# Experiment: qHTS assay to identify small molecule antagonists of the sonic hedgehog signaling (Shh) pathway (AID 1259369); note: nearly all actives have a fitted effect of over 45% in size; note: potency is the fitted concentration of half-maximal effect
# Conditions: NIH/3T3 Gli1-Luc reporter, Shh antagonist, luminescence 24 h; series mostly up to 92.4 µM; activity change, negative = inhibition: at the top concentration
# In short: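 Screening used 3T3Gli1-Luc cells at 2,000 per well, compounds delivered in DMSO, and conditioned medium as agonist stimulus; plates incubated 24hr at 37 C and 5% CO2 before a 30min luciferase step.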
# % is set by controls: 0 for no effect and ±100 for the full control effect.
SMILES,"activity change, negative = inhibition",Potency
COc1cc2c(Nc3ccc(Br)cc3F)ncnc2cc1OCC1CCN(C)CC1,18.5% [at 42.5 µM],
NS(=O)(=O)c1cc2c(cc1Cl)NC(CC1CCCC1)NS2(=O)=O (configuration not stated),0.936% [at 42.5 µM],
N#CCCOCCOCCC#N,73%,
Cc1ccc2c(c1)c1c3n2CCNC3CCC1 (configuration not stated),-13.2% [at 42.5 µM],
C1CCN2C[C@@H]3C[C@@H](CN4CCCC[C@@H]34)[C@H]2C1,16.4% [at 42.5 µM],
Cn1c(=O)c2c(ncn2CC2OCCO2)n(C)c1=O,4.74% [at 42.5 µM],
O=C(O)c1ccc(OCCN2CCCCC2)cc1,29.4% [at 42.5 µM],
COC(=O)CCC(=O)O,0%,
NS(=O)(=O)c1cc2c(cc1Cl)NC(C(Cl)Cl)NS2(=O)=O (configuration not stated),-0.0496% [at 42.5 µM],
CCCCC(CC)CNC(=O)CC(C)OC(=O)CCC(=O)O (configuration not stated),32.4% [at 42.5 µM],
C[C@@H]1C[C@H]2[C@@H]3C[C@H](F)C4=CC(=O)C=C[C@]4(C)[C@@]3(F)[C@@H](O)C[C@]2(C)[C@@]1(O)C(=O)CO,,668 nM (active)
COc1ccc(N=Nc2cc(C)c(N=Nc3ccc(S(=O)(=O)O)cc3)cc2OC)cc1,0%,

# Target: Estrogen receptor beta (Homo sapiens) (UniProt Q92731)
# Sequence (Q92731 whole entry, looked up): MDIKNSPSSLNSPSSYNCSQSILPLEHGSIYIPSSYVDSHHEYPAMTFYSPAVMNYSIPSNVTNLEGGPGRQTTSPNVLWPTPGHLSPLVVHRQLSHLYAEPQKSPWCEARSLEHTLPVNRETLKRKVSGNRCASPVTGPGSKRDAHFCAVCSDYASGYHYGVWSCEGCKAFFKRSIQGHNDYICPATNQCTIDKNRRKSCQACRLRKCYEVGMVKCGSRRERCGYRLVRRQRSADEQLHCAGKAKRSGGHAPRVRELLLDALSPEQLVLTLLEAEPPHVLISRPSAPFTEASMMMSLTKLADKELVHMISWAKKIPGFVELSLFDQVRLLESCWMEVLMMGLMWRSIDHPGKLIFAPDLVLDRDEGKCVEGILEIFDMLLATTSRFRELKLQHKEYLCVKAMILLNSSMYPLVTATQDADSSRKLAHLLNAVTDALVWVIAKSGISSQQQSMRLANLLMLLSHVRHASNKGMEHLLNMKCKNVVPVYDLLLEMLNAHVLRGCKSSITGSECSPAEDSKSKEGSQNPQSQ
# Experiment: qHTS assay to identify small molecule agonists of the estrogen receptor beta (ER-beta) signaling pathway (AID 1259377; active = well fitted activation curve with a large enough effect in the signal ratio in the repeat runs, not every such curve was filed as active; the % refers to the signal ratio)
# Conditions: ER-beta-UAS-bla HEK293T, beta-lactamase FRET ratio, 16 h; series mostly up to 92.4 µM; activation: at the top concentration
# In short: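 Beta-lactamase reporter readout: fluorescence of LiveBLAzer B/G FRET substrate after 2 h at room temperature, following 16 h compound treatment of ER-beta-UAS-bla HEK293T cells at 37C in 2% charcoal-stripped FBS medium.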
row,SMILES,activation
1,NS(=O)(=O)c1ccc(Cl)c(S(N)(=O)=O)c1,-1.47% [at 42.5 µM]
2,O=C(O)c1ccccc1C(=O)Nc1ccc(S(=O)(=O)Nc2nccs2)cc1,4.91% [at 42.5 µM]
3,COCC(=O)Nc1c(I)c(C(=O)NCC(O)CO)c(I)c(C(=O)N(C)CC(O)CO)c1I (configuration not stated),0.33% [at 42.5 µM]
4,NC(=O)NC(=O)Cc1ccccc1,0.0931% [at 42.5 µM]
5,C=CCOC(=O)c1ccc(C(=O)OCC=C)c(C(=O)OCC=C)c1,0.566%
6,CC(C)SCc1ccco1,-1.3% [at 42.5 µM]
7,CCCOC(=O)CCCCC(=O)OCCC,7.8%
8,C=CCOc1c(Br)cc(C(C)(C)c2cc(Br)c(OCC=C)c(Br)c2)cc1Br,1.5% [at 42.5 µM]
9,C/C=C(\C)C(=O)OCC/C=C\CC,-3.2%
10,COc1cc([N+](=O)[O-])ccc1N,-1.13%
11,CCN1CN(CC)CN(CC)C1,0.286%
12,C=CCOCC(CO)(COCC=C)COCC=C,3.55% [at 42.5 µM]
13,CC(C)CCCCCCOC(=O)C1CCCCC1C(=O)OCCCCCCC(C)C (configuration not stated),0.88%
14,CCOc1ccc(NC(=O)OC(C)C)cc1OCC,-0.059%
15,NC(Cc1c[nH]c2ccccc12)C(=O)O (configuration not stated),-0.531% [at 42.5 µM]
16,O=C1c2ccccc2-c2ccccc21,3.49%
17,CCCCC(CC)COC(=O)c1ccccc1 (configuration not stated),7.7%
18,c1ccc(CNc2ncnc3nc[nH]c23)cc1,-0.568%
19,CC(C)CCCC(C)CC=O (configuration not stated),2.44%

row,SMILES,activation
1,CCN(Cc1cccc(S(=O)(=O)O)c1)c1ccccc1,5.13%
2,CO[Si](CCCCl)(OC)OC,-0.668%
3,NS(=O)(=O)c1ccccc1OC(F)(F)F,2.19%
4,CCOC(=O)CC#N,-0.915%
5,CCCCCCCCCCC,-6.62%
6,O=c1[nH]c(=O)c2ccccc2o1,1.12% [at 42.5 µM]
7,CC(=O)N1CCN(c2ccc(O)cc2)CC1,6.39% [at 42.5 µM]
8,COc1cc2c(Nc3ccc(Br)cc3F)ncnc2cc1OCC1CCN(C)CC1,0.356% [at 42.5 µM]
9,NS(=O)(=O)c1cc2c(cc1Cl)NC(CC1CCCC1)NS2(=O)=O (configuration not stated),2.13% [at 42.5 µM]
10,N#CCCOCCOCCC#N,-0.405%
11,Cc1ccc2c(c1)c1c3n2CCNC3CCC1 (configuration not stated),-6.1% [at 42.5 µM]
12,C1CCN2C[C@@H]3C[C@@H](CN4CCCC[C@@H]34)[C@H]2C1,8.61% [at 42.5 µM]
13,Cn1c(=O)c2c(ncn2CC2OCCO2)n(C)c1=O,4.58% [at 42.5 µM]
14,O=C(O)c1ccc(OCCN2CCCCC2)cc1,2.63% [at 42.5 µM]
15,COC(=O)CCC(=O)O,-0.199%
16,NS(=O)(=O)c1cc2c(cc1Cl)NC(C(Cl)Cl)NS2(=O)=O (configuration not stated),4.46% [at 42.5 µM]
17,CCCCC(CC)CNC(=O)CC(C)OC(=O)CCC(=O)O (configuration not stated),-1.28% [at 42.5 µM]
18,C[C@@H]1C[C@H]2[C@@H]3C[C@H](F)C4=CC(=O)C=C[C@]4(C)[C@@]3(F)[C@@H](O)C[C@]2(C)[C@@]1(O)C(=O)CO,-0.494% [at 42.5 µM]
19,COc1ccc(N=Nc2cc(C)c(N=Nc3ccc(S(=O)(=O)O)cc3)cc2OC)cc1,6.37%

# Target: Estrogen receptor beta (Homo sapiens) (UniProt Q92731)
# Experiment: qHTS assay to identify small molecule antagonists of the estrogen receptor beta (ER-beta) signaling pathway (AID 1259378; active = well fitted inhibition curve with a large enough effect in the signal ratio in the repeat runs, not every such curve was filed as active; the % refers to the signal ratio)
# Conditions: ER-beta-UAS-bla HEK293T, beta-lactamase FRET ratio, 16 h; series mostly up to 92.4 µM; activity, negative = inhibition: at the top concentration
# In short: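 Antagonist mode: compounds added to beta-lactamase reporter HEK293T ER-beta-UAS cells stimulated with E2 (1nM final), 16 hr at 37C. LiveBLAzer B/G FRET substrate, 2 hours room temperature, fluorescence read-out.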
row,SMILES,"activity, negative = inhibition"
1,NS(=O)(=O)c1ccc(Cl)c(S(N)(=O)=O)c1,12.3% [at 42.5 µM]
2,COCC(=O)Nc1c(I)c(C(=O)NCC(O)CO)c(I)c(C(=O)N(C)CC(O)CO)c1I (configuration not stated),7.37% [at 42.5 µM]
3,NC(=O)NC(=O)Cc1ccccc1,5.72% [at 42.5 µM]
4,CCCOC(=O)CCCCC(=O)OCCC,-3.25%
5,C=CCOc1c(Br)cc(C(C)(C)c2cc(Br)c(OCC=C)c(Br)c2)cc1Br,4.89% [at 42.5 µM]
6,C/C=C(\C)C(=O)OCC/C=C\CC,15.5%
7,CCOc1ccc(NC(=O)OC(C)C)cc1OCC,-0.454%
8,O=C1c2ccccc2-c2ccccc21,14%
9,CCCCC(CC)COC(=O)c1ccccc1 (configuration not stated),4.21%
10,c1ccc(CNc2ncnc3nc[nH]c23)cc1,-23.7%
11,CCN(Cc1cccc(S(=O)(=O)O)c1)c1ccccc1,9.5%
12,CO[Si](CCCCl)(OC)OC,0.905%
13,CCOC(=O)CC#N,4.61%
14,CCCCCCCCCCC,-20.7%
15,COc1cc2c(Nc3ccc(Br)cc3F)ncnc2cc1OCC1CCN(C)CC1,24.3% [at 42.5 µM]
16,NS(=O)(=O)c1cc2c(cc1Cl)NC(CC1CCCC1)NS2(=O)=O (configuration not stated),0.118% [at 42.5 µM]
17,N#CCCOCCOCCC#N,2.74%
18,C1CCN2C[C@@H]3C[C@@H](CN4CCCC[C@@H]34)[C@H]2C1,7.8% [at 42.5 µM]
19,Cn1c(=O)c2c(ncn2CC2OCCO2)n(C)c1=O,5.34% [at 42.5 µM]
20,COC(=O)CCC(=O)O,13%
21,NS(=O)(=O)c1cc2c(cc1Cl)NC(C(Cl)Cl)NS2(=O)=O (configuration not stated),10.6% [at 42.5 µM]
22,C[C@@H]1C[C@H]2[C@@H]3C[C@H](F)C4=CC(=O)C=C[C@]4(C)[C@@]3(F)[C@@H](O)C[C@]2(C)[C@@]1(O)C(=O)CO,-17% [at 42.5 µM]
